The values that follow come from PubChem BioAssay (Tox21).

Inconclusive results are not listed. Entries that show only a call come without a potency. Activity calls are given as the source filed them. Calls come from the whole dose curve; as a rule, active = well fitted inhibition curve with a large enough effect in the signal ratio in the repeat runs, with a control signal flat; inconclusive = weak or mixed curves, or effect the other way; inactive = flat fitted curve, though single readings scatter; the % refers to the signal ratio.
Potency is the fitted concentration of half-maximal effect.

Chain of D(2) dopamine receptor (Homo sapiens) (P14416 whole entry, looked up): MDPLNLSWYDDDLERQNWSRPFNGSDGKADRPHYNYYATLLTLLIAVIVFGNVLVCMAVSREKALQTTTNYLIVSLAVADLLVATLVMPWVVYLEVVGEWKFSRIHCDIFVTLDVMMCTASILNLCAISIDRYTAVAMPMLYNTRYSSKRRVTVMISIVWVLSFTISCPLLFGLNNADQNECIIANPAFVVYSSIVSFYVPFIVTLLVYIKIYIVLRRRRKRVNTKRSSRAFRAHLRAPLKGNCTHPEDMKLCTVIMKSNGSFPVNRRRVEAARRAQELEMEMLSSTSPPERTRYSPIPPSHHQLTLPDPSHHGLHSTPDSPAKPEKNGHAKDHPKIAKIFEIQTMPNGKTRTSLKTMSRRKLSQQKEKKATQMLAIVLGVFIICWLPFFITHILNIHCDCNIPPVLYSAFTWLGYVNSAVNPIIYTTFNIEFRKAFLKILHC

This assay has as its target D(2) dopamine receptor (Homo sapiens) (UniProt P14416). The experiment in a line: Dopamine D2 receptor (DRD2) small molecule antagonists, cell-based qHTS assay (AID 1963595). The note with it: HEK293-DRD2 cAMP HTRF antagonist mode; series mostly up to 92.4 µM. The text has this: National Center for Advancing Translational Sciences [NCATS]
Division of Preclinical Innovation [DPI]
U.S. Environmental Protection Agency [EPA]
National Institutes of Environmental Health Sciences [NIEHS]
National Toxicology Program [NTP]
U.S. Food and Drug Administration [FDA]
DRD2 is the D2 subtype of the dopamine receptor, which is coupled to Gi subtype of G protein-coupled receptor. This G protein-coupled receptor inhibits adenylyl cyclase activity. The DRD2-HEK293 cell line stably expressing D2 dopamine receptor can be used for screening agonists and antagonists of interactions between D2 and its ligands. The Hek293-DRD2 cAMP assay is based on HTRF technology. It measures changes of cAMP accumulation in response to Gi coupled GPCR activation or inhibition.
Tox21 Assay Protocol Summary:
DRD2-Hek293 cells were dispensed at 600 cells/3uL/well in 1536-well white plates using a Multidrop Dispenser. After the assay plates were incubated at a 37 C/5% CO2 incubator for 24 h, 1 uL of Ro20-1724 at final concentration of 0.1 mM was transferred to the assay plate by a Flying Reagent Dispenser. Following Ro20-1724 addition, 23 nL of compound dissolved in DMSO, positive controls or DMSO only was added to the assay plates via Wako pintool station. The assay plates were incubated at room temperature for 10 min. Next, 1 uL of mixture of NKH477 (final concentration at 200 nM) and quinpirole (final concentration at 12 nM) was added into the plates. After the assay plates were incubated at room temperature for an additional 30 min, 2.5 ul/well of cAMP-d2 and 2.5 ul/well of anti-cAMP-cryptate were added respectively into the assay plates using a Flying Reagent Dispenser. The plates were incubated at room temperature for 1 h. The fluorescence intensity in the plates was measured at 340 nm excitation and 665 & 620 nm emission by an Envision plate reader.
A general note: Quantitative high-throughput screening tests each substance at several concentrations.
Turning to `CCO[Si](CC)(OCC)OCC`, the Potency entry was “inactive”. With `CCCCCCCCCCCCCCCCOP(=O)([O-])OCC[N+](C)(C)C` the entry was “inactive”; with `CN1Cc2cc(C(=O)N3CCC(C4CCNCC4)CC3)ccc2N[C@@H](CC(=O)O)C1=O`, “inactive”; with `CC[N+](CC)(CC)Cc1ccccc1`, “inactive”. As for `C/C=C(\C)C=O`, the entry is “inactive”; as for `Cc1ccc(C(=O)Oc2ccc(C(O)CNC(C)(C)C)cc2OC(=O)c2ccc(C)cc2)cc1` (stereo not given), 0.841 µM (active); as for `COc1c(N2CCNC(C)C2)c(F)cc2c(=O)c(C(=O)O)cn(C3CC3)c12` (stereo not given), “inactive”. In the case of `OC[C@H](Cc1cccc(O)c1)[C@H](CO)Cc1cccc(O)c1`, the Potency result is “inactive”. As for `Cc1nc2n(c(=O)c1CCN1CCC(C(=O)c3ccc(F)cc3)CC1)CCS2`, the Potency was 0.0668 µM (active). For the compound `Cc1cc(C)c(NC(=O)CN(CC(=O)O)CC(=O)O)c(C)c1Br`, the Potency result was “inactive”. As to `CC(=O)Nc1ccc(N)cc1`, the Potency entry was “inactive”. Regarding `c1ccc(CNc2ncnc3nc[nH]c23)cc1`, the Potency entry was “inactive”. As for `CC(C)(O)CCCC1=CCC(C=O)CC1` (stereo not given), the entry is “inactive”; as for `C[C@H]1O[C@H](O[C@H]2[C@H](O)[C@@H](O)[C@@H](O[C@H]3[C@H](O)[C@@H](O)[C@H](O)O[C@@H]3CO)O[C@@H]2CO)[C@H](O)[C@@H](O)[C@@H]1N[C@H]1C=C(CO)[C@@H](O)[C@H](O)[C@H]1O`, “inactive”; as for `CC1CCC(C(C)CS)CC1S` (stereo not given), “inactive”. For the compound `CNCCc1ccccn1`, the Potency result was “inactive”.

Take `FC(F)(F)C(F)(F)C(F)(F)C(F)(F)CCI`: the Potency result is “inactive”. As for `COc1ccc2nc(SCc3ncc(C)c(OC)c3C)[nH]c2c1`, the entry is “inactive”. As for `C/C=C(\C)C(=O)OCCC(C)CCC=C(C)C` (stereo not given), the entry is “inactive”; as for `Cc1c(F)cc2c(=O)c(C(=O)O)cn3c2c1CCC3C` (stereo not given), “inactive”; as for `CCCCCCCC/C=C\CCCCCCCC(=O)OC`, “inactive”. As for `O=C(O)c1ccccc1Cl`, the entry is “inactive”; as for `c1cc[nH]c1`, “inactive”; as for `O=Cc1ccccc1[N+](=O)[O-]`, “inactive”.

`CCCn1cnc2c1c(=O)n(CCCCC(C)=O)c(=O)n2C`: the Potency result was “inactive”. With `O=c1c2ccccc2nnn1CCl`, the Potency entry was “inactive”. Turning to `O=C(O)c1cccc(-c2noc(-c3ccccc3F)n2)c1`, the Potency result is “inactive”.

Regarding `Nc1ccc(F)c([N+](=O)[O-])c1`, the Potency entry is “inactive”.

For the compound `COc1ccc(S(=O)(=O)N2c3ccc(Cl)cc3[C@@](O)(c3ccccc3Cl)[C@H]2C(=O)N2CCC[C@@H]2C(N)=O)cc1OC`, the Potency result is “inactive”. As for `C[C@@H]1C[C@H]2[C@@H]3CCC4=CC(=O)C=C[C@]4(C)[C@@]3(F)[C@@H](O)C[C@]2(C)[C@@]1(O)C(=O)COP(=O)(O)O`, the Potency result was “inactive”. As for `COc1cc(-c2ccc(N=C=O)c(OC)c2)ccc1N=C=O`, the entry is “inactive”; as for `O=c1[nH]sc2cc(Cl)ccc12`, “inactive”; as for `COc1cc(NS(=O)(=O)c2ccc(N)cc2)nc(OC)n1`, “inactive”. As for `Nc1nc(CC(=O)O)cs1`, the entry is “inactive”. With `CCN(CC)CCc1nc(-c2ccccc2)no1` the entry was “inactive”; with `CN=C(NC#N)NCCSCc1csc(N=C(N)N)n1`, “inactive”; with `CC(=O)OCC(C)C`, “inactive”. With `Oc1ccc(Oc2ccccc2)cc1`, the Potency entry was “inactive”. As for `CC(C)=CCC/C(C)=C/CC/C(C)=C/CCC(=O)OC/C=C(\C)CCC=C(C)C`, the entry is “inactive”. As for `COC(=O)c1ccc(I)cc1S(=O)(=O)NC(=O)Nc1nc(C)nc(OC)n1`, the Potency result is “inactive”.
